In PubChem BioAssay (NCI):
Compounds without any hit were thinned out: in the full panel of roughly 79,000, 15% have a hit. No stated cut-off is given here; in the data, active means growth inhibition above about 70%; inactive means the rest. Where a SMILES comes first, the peptide text is derived from it. The star is where a group is joined. ONb = O=[N+]([O-])c1ccc(CO*)cc1; Boc = CC(C)(C)OC(=O)*

Legend:
[1] = NCI Yeast Anticancer Drug Screen. Data for the rad50 strain (AID 155);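 further: 0% = growth of vehicle-only cultures of the same strain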; conditions: S. cerevisiae rad50 strain growth inhibition; at 50.0 µM; stronger effect = higher value
Method in brief: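 Relative growth inhibition (compound vs vehicle) was measured in yeast with a defined repair-gene alteration.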

[2] = NCI Yeast Anticancer Drug Screen. Data for the mec2-1 strain (AID 157); conditions: S. cerevisiae mec2-1 strain, at 50.0 µM, stronger effect = higher value
Method in brief: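 Using mec2-1 yeast: add compound, measure growth, express inhibition versus vehicle-treated cultures.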

[3] = NCI Yeast Anticancer Drug Screen. Data for the sgs1 mgt1 strain (AID 161);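 further: 0% = growth of cultures given vehicle only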; conditions: S. cerevisiae sgs1 mgt1 strain, at 50.0 µM, stronger effect = higher value
Method in brief: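 Percent growth inhibition was derived by comparing compound-exposed mutant yeast with vehicle-exposed cultures. The strain carries alterations in DNA damage repair.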

[4] = NCI Yeast Anticancer Drug Screen. Data for the cln2 rad14 strain (AID 165);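 further: 0% = growth equal to vehicle treated cultures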; conditions: S. cerevisiae cln2 rad14 strain, at 50.0 µM, stronger effect = higher value
Method in brief: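 Yeast strain cln2 rad14, bearing defects in cell cycle control and DNA repair, serves as the test system; values reflect growth inhibition compared with vehicle.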

[5] = NCI Yeast Anticancer Drug Screen. Data for the bub3 strain (AID 167); conditions: S. cerevisiae bub3 mutant strain, at 50.0 µM, stronger effect = higher value
Method in brief: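 Screening used yeast with an engineered genetic alteration affecting cell cycle control. Compound-exposed cultures were compared with vehicle cultures, and reduced growth was taken as inhibition.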

[6] = NCI Yeast Anticancer Drug Screen. Data for the mlh1 rad18 strain (AID 175); conditions: S. cerevisiae mlh1 rad18 strain growth inhibition; at 50.0 µM; stronger effect = higher value
Method in brief: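 Steps: expose repair-defective yeast to compound; measure growth; express inhibition against vehicle-treated controls.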

Measured: growth inhibition

CC(C)CC(NC(=O)OC(C)(C)C)C(=O)NC(CCC(=O)OCc1ccc([N+](=O)[O-])cc1)C(=O)OCc1ccc([N+](=O)[O-])cc1 (stereo not drawn) (Boc-Leu-Glu(ONb)-ONb; configuration not given here)
inactive: [1] -9.3% | [2] -25.5% | [3] -4.5% | [4] 4% | [5] -10.1% | [6] 8.35%

Cc1ccc(P(=S)(c2ccc(C)c3ccccc23)c2ccc(C)c3ccccc23)c2ccccc12
inactive: [1] -8.1% | [2] -6.3% | [3] -3.4% | [4] -8.7% | [5] 0.1% | [6] -4.9%

COc1ccc(Nc2cc(N)nc(N)n2)c(=S)[nH]1
inactive: [1] 0.05% | [2] -2.85% | [3] -5.15% | [4] 1.75% | [5] 3.05% | [6] -0.95%

Cc1nc2ccc(S(=O)(=O)Nc3ccccc3Cl)cc2c(=O)n1NC(=O)CNc1ccccc1Cl
inactive: [1] 26.4% | [2] 0.2% | [3] 13.4% | [4] 6.95% | [5] 21.8% | [6] 21.3%

O=C1C=CC(=NCl)C=C1
inactive: [1] -18.6% | [2] -24.9% | [3] 4.35% | [4] -21.9% | [5] 1.15% | [6] 10.6%

Cc1cc(N)ccc1C(=O)O
inactive: [1] 1.7% | [2] -7.65% | [3] -0.65% | [4] 4.15% | [5] 5.2% | [6] 2.45%

Cn1cc(-c2ccccc2)cc1-c1ccccc1
inactive: [1] -11.4% | [2] 6.6% | [3] -4.5% | [4] 4.9% | [5] -14.9% | [6] 9.75%

C=C=CON1CCCCC1
inactive: [1] -16% | [2] 14.9% | [3] -24.9% | [4] -5% | [5] -12.7% | [6] -0.6%

O=C1CC[C@@H](S(=O)(=O)c2ccccc2)[C@H](/C=C/c2ccccc2)O1
inactive: [1] -5.5% | [2] 25.2% | [3] 37.6% | [4] 26.1% | [5] -7.4% | [6] -15.9%

O=C(O)C1CSC2(CCCC2)N1 (stereo not drawn)
inactive: [1] 16.6% | [2] 4.15% | [3] 12.1% | [4] 4.35% | [5] 5.7% | [6] -1.6%

CCCCCCCNc1ccc(C(=O)OCC)cc1
inactive: [1] -1.5% | [2] 5.35% | [3] -1.95% | [4] 8.15% | [5] 7.3% | [6] -7.55%

O=C(Nc1ncnc2c1ncn2C1CCC(CO)O1)c1ccccc1 (stereo not drawn)
inactive: [1] -1.35% | [2] 2.15% | [3] 3.7% | [4] 7.45% | [5] 14% | [6] 16.9%

CC(C)C1OCC(CO)([N+](=O)[O-])CO1 (stereo not drawn)
inactive: [1] -45% | [2] -18.4% | [3] -21.8% | [4] -54.5% | [5] 1.35% | [6] -6.15%

CCCOc1cc2c(cc1C(C)(C)c1ccccc1)OCO2
inactive: [1] -16.9% | [2] -18.6% | [3] -12.7% | [4] -27.9% | [5] -3.5% | [6] -15.4%

COc1cccc(CN2CCCN(Cc3cccc(OC)c3O)C2c2ccccc2)c1O
inactive: [1] 22.1% | [2] 3.2% | [3] 1.8% | [4] -6.45% | [5] 0.9% | [6] 12.4%

COc1cc(C(=O)n2c(=O)oc(=O)c3cc([N+](=O)[O-])ccc32)cc(OC)c1OC
inactive: [1] -15.4% | [2] -6.15% | [3] -16.4% | [4] -6.65% | [5] 1.6% | [6] 2.2%

CC(=O)OCC(OC(C)=O)C(OC(C)=O)c1cnn(-c2ccccc2)n1 (stereo not drawn)
inactive: [1] 12.6% | [2] -1.5% | [3] 2.5% | [4] 17.7% | [5] 24.6% | [6] 22%

CCN(CC)c1ccc(NC(=S)Nc2ccc(N(CC)CC)cc2)cc1
inactive: [1] 23.3% | [2] -0.5% | [3] 4.95% | [4] -66% | [5] 22.2% | [6] -22.9%
